From the antibiotic and cytotoxicity screens of Wong et al. (2023) come the findings set out here.

Structures are written as SMILES. The whole screen tested about 39,000 compounds, of which about 3,300 (8.5%) were called active. The sample as a whole holds a higher share of actives than the screen did.

In the assay the test system is HepG2. As to the kind of experiment: cytotoxicity call (relative viability < 0.9). The settings on record: 10 µM.
As to `C[C@@H]1CN([C@H](C)CO)C(=O)c2ccccc2-c2ccccc2CO[C@H]1CN(C)C(=O)c1cc(Cl)cc(Cl)c1`, the cytotoxicity call is “inactive”.

Take `C[C@@H]1CN([C@@H](C)CO)C(=O)c2cc(NC(=O)CCCN(C)C)ccc2O[C@H]1CN(C)C(=O)Nc1ccc(F)cc1`: the cytotoxicity call is “inactive”.

Regarding `CCNc1nc(NCC)nc(OCC#N)n1`, the cytotoxicity call is “inactive”. The same measure for `COc1cccc2c1C(=O)c1c(O)c3c(c(O)c1C2=O)CC(O)(C(=O)CO)CC3OC1CC(N)C(O)C(C)O1.Cl` (configuration not stated): “active”; for `C[C@H](CO)N1C[C@H](C)[C@H](CN(C)C(=O)CN(C)C)Oc2cc(C#Cc3ccccc3)ccc2S1(=O)=O`: “inactive”; for `COc1cc(CN)cc(OC)c1OC`: “inactive”.

As for `Cc1cc(C(=O)Nc2cccc3c2O[C@@H](CN(C)Cc2ccncc2)[C@@H](C)CN([C@H](C)CO)C3=O)n(C)n1`, the cytotoxicity call is “inactive”. As to `O=c1[nH]cc(N2CCCCC2)c(=O)[nH]1`, the cytotoxicity call is “inactive”. Regarding `C[C@H]1CN([C@@H](C)CO)C(=O)c2cc(NC(=O)Nc3ccc(C(F)(F)F)cc3)ccc2O[C@H]1CN(C)S(C)(=O)=O`, the cytotoxicity call was “inactive”. The same measure for `C[C@@H]1CN([C@H](C)CO)C(=O)c2cc(C#CC3CCCC3)cnc2O[C@@H]1CN(C)S(=O)(=O)c1cccc(F)c1`: “inactive”; for `COCCNC(=O)C[C@H]1CC[C@H]2[C@@H](COC[C@H](O)CN2C(=O)Nc2ccccc2OC)O1`: “inactive”. Regarding `C[C@@H]1CCCCO[C@@H](CN(C)C(=O)Nc2ccccc2)[C@H](C)CN([C@@H](C)CO)C(=O)c2cc(NS(=O)(=O)c3ccc(Cl)cc3)ccc2O1`, the cytotoxicity call was “inactive”. In the case of `C[C@@H]1CN([C@H](C)CO)C(=O)c2cc(NC(=O)Cn3cnnn3)ccc2O[C@H]1CN(C)S(=O)(=O)c1cn(C)cn1`, the cytotoxicity call is “inactive”.

`CCOC(=O)c1c[nH][nH]c1=O`: the cytotoxicity call is “inactive”. For `COc1ccc([C@@H]([C@H](Cc2ccccc2)OC(C)=O)N2C[C@@H](CC(=O)N(C)C)[C@@H]3[C@H]([C@@H]2Cc2ccccc2)N(C)O[C@H]3c2ccccc2)cc1` the value was “inactive”; for `Nc1ncn([C@H]2C[C@H](O)[C@@H](CO)O2)c(=O)n1`, “inactive”.

In the case of `C[C@H](O)C#Cc1ccc2c(c1)O[C@H](CN(C)C(=O)c1ccncc1)[C@@H](C)CN([C@H](C)CO)S2(=O)=O`, the cytotoxicity call was “inactive”. For `CCN(CC)CCCC(C)Nc1ccnc2cc(Cl)ccc12.O=P(O)(O)O.O=P(O)(O)O` (configuration not stated) the value was “active”. On to `NC(=O)Cn1c(=O)c2ccccc2n(CC(N)=O)c1=O`, for which the cytotoxicity call was “inactive”. As to `Cc1noc(C)c1NC(=O)Nc1ccc2c(c1)CC(=O)N([C@@H](C)CO)C[C@H](C)[C@@H](CN(C)C(=O)Nc1cccc3ccccc13)O2`, the cytotoxicity call was “inactive”.

As for `COc1ccc(NC(=O)Nc2ccc3c(c2)C(=O)N([C@H](C)CO)C[C@H](C)[C@H](CN(C)Cc2ccc4c(c2)OCO4)OCCCC[C@H](C)O3)cc1`, the cytotoxicity call is “active”. For `C[C@@H]1CN([C@@H](C)CO)C(=O)c2cc(NS(=O)(=O)c3ccc(F)cc3)ccc2O[C@@H]1CN(C)C(=O)Nc1cccc2ccccc12` the value was “inactive”; for `CC(C)NC(=O)Nc1ccc2c(c1)CC(=O)N([C@H](C)CO)C[C@@H](C)[C@@H](CN(C)S(=O)(=O)c1ccc(Cl)cc1)O2`, “inactive”. For the compound `CC(C)NC(=O)Nc1cccc2c1O[C@@H](CN(C)C(=O)NC1CCCCC1)[C@@H](C)CN([C@H](C)CO)C2=O`, the cytotoxicity call is “inactive”. For `C[C@@H]1CN([C@H](C)CO)C(=O)c2c(c3ccccc3n2C)-c2ccccc2CO[C@H]1CN(C)C(=O)c1cc(Cl)cc(Cl)c1` the value was “inactive”. For `CCOC(=O)N1CCN(C[C@@H](O)Cn2c(=O)c3c(ncn3C)n(C)c2=O)CC1`, the cytotoxicity call was “inactive”.

As to `C[C@@H]1CCCCO[C@@H](CN(C)Cc2ccccc2)[C@@H](C)CN([C@H](C)CO)C(=O)c2cc(NC(=O)Nc3ccccc3)ccc2O1`, the cytotoxicity call is “inactive”. For `C[C@@H]1CCCCO[C@H](CN(C)Cc2ccccc2)[C@H](C)CN([C@@H](C)CO)C(=O)c2cc(NC(=O)Nc3ccc(C(F)(F)F)cc3)ccc2O1` the value was “active”. The same measure for `C[C@@H]1CN([C@H](C)CO)C(=O)c2cc(NC(=O)Nc3cccc4ccccc34)ccc2O[C@@H](C)CCCCO[C@@H]1CN(C)CC1CCCCC1`: “active”; for `C[C@H]1CN([C@@H](C)CO)C(=O)c2cc(NC(=O)Nc3ccccc3)ccc2O[C@@H]1CN(C)C(=O)Nc1cccc2ccccc12`: “inactive”; for `COc1ccc(S(=O)(=O)Nc2ccc3c(c2)C(=O)N([C@H](C)CO)C[C@H](C)[C@@H](CN(C)C(=O)C2CCCCC2)OCCCC[C@H](C)O3)cc1`: “inactive”. For the compound `O=C(CCNc1n[nH]c(=O)[nH]c1=O)N1CCOCC1`, the cytotoxicity call is “active”. The same measure for `COc1ccc(NC(=O)Nc2ccc3c(c2)CC(=O)N([C@H](C)CO)C[C@@H](C)[C@H](CN(C)Cc2ccc(Oc4ccccc4)cc2)O3)cc1`: “active”; for `C[C@H](CO)N1C[C@H](C)[C@H](CN(C)CC2CCCCC2)Oc2ccc(NC(=O)Nc3ccc(C(F)(F)F)cc3)cc2C1=O`: “active”. Regarding `NC[C@@H]1CC(=O)N(c2ccccc2)C1`, the cytotoxicity call is “active”. For `O/N=C1\CCCCc2c1[nH]c1ccc(C3CCCCC3)cc21` the value was “inactive”; for `C[C@@H]1CCCCO[C@@H](CN(C)S(=O)(=O)c2ccc(Cl)cc2)[C@@H](C)CN([C@@H](C)CO)C(=O)c2cc(NC(=O)c3ccccc3)ccc2O1`, “inactive”; for `CCCC/C=C/[C@H]([C@@H](O)Cc1ccccc1)N(CC#Cc1ccccc1)Cc1ccccc1Br`, “inactive”. For `CC(/C=C/C(=O)NO)=C\c1ccccc1OCc1cn(CCNC(=O)[C@@H](NS(=O)(=O)c2ccc(C)cc2)C(C)C)nn1` the value was “inactive”. On to `Cc1ccc(S(=O)(=O)Nc2cccc3c2O[C@@H](CN(C)S(=O)(=O)c2ccc(F)cc2)[C@H](C)CN([C@H](C)CO)C3=O)cc1`, for which the cytotoxicity call is “inactive”. Regarding `O=C(C[C@@H]1C=C[C@@H](NC(=O)Nc2ccc3c(c2)OCO3)[C@@H](CO)O1)NCCCN1CCOCC1`, the cytotoxicity call was “inactive”.

`COc1ccc([C@H]([C@H](Cc2ccccc2)OC(C)=O)N(C[C@@H](/C=C/c2ccccc2)CC(=O)N(C)C)[C@@H](Cc2ccccc2)C(OC)OC)cc1`: the cytotoxicity call is “active”.

Turning to `Nc1ncn(C2OC(CO)C(O)C2O)c(=O)n1` (configuration not stated), the cytotoxicity call was “active”. On to `C[C@@H]1CN([C@@H](C)CO)C(=O)c2cc(C3=CCCC3)cnc2O[C@H]1CN(C)S(=O)(=O)c1cn(C)cn1`, for which the cytotoxicity call was “inactive”. The same measure for `CCS(=O)(=O)N1CCC[C@]2(C(=O)NCC3CC3)CN(Cc3cnn(C)c3)C[C@H]2C1`: “inactive”; for `C[C@H](CO)N1C[C@H](C)[C@H](CN(C)C(=O)C2CCCCC2)OCCCC[C@H](C)Oc2ccc(NC(=O)C3CCCCC3)cc2C1=O`: “inactive”; for `C[C@H](CO)N1C[C@H](C)[C@H](CN(C)Cc2ccc(-c3ccccc3)cc2)Oc2ccc(NC(=O)C3CCCCC3)cc2C1=O`: “active”.

For `C[C@H](CO)N1C[C@H](C)[C@@H](CN(C)C(=O)Nc2cccc3ccccc23)Oc2ccc(NC(=O)Nc3ccc4c(c3)OCO4)cc2C1=O`, the cytotoxicity call is “inactive”. For `COc1ccc(CN(C)C[C@@H]2OCCCC[C@@H](C)Oc3ccc(NC(=O)Nc4ccc(F)cc4)cc3C(=O)N([C@@H](C)CO)C[C@@H]2C)cc1` the value was “inactive”; for `CCCN(C)C[C@@H]1OCCCC[C@H](C)Oc2ccc(NC(=O)NC3CCCCC3)cc2C(=O)N([C@@H](C)CO)C[C@@H]1C`, “inactive”; for `C[C@@H]1CCCCO[C@@H](CN(C)Cc2ccc(Cl)c(Cl)c2)[C@H](C)CN([C@H](C)CO)C(=O)c2cc(NC(=O)NC3CCCCC3)ccc2O1`, “inactive”. Turning to `COc1ccc(CN(C)C[C@H]2OCCCC[C@@H](C)Oc3ccc(NC(=O)Nc4cccc5ccccc45)cc3C(=O)N([C@H](C)CO)C[C@@H]2C)cc1`, the cytotoxicity call is “active”. For `O=C(C[C@H]1C=C[C@@H](NC(=O)CN2CCOCC2)[C@@H](CO)O1)NCCc1ccccc1` the value was “inactive”; for `C[C@H](CO)N1C[C@H](C)[C@@H](CN(C)C(=O)Nc2ccc3c(c2)OCO3)Oc2cc(C#Cc3ccncc3)ccc2S1(=O)=O`, “active”; for `C[C@@H]1CCCCO[C@@H](CN(C)S(=O)(=O)c2ccccc2)[C@@H](C)CN([C@H](C)CO)C(=O)c2cc(NC(=O)Nc3ccc4c(c3)OCO4)ccc2O1`, “inactive”.

`C[C@H](CO)N1C[C@H](C)[C@@H](CN(C)Cc2cccc(C(F)(F)F)c2)OCc2ccccc2-c2ccccc2C1=O`: the cytotoxicity call was “inactive”.

In the case of `COc1ccc(COC[C@]23NC(=S)N[C@H](c4ccccc4O2)[C@@H]3CO[Si](C)(C)C(C)(C)C)cc1`, the cytotoxicity call is “inactive”.
